# Screening data as filed in PubChem.
# In the library only some 2.4% were active in any assay of this set; here they are far more common.
# D2 ag-1 = HTS Assay for Allosteric Agonists of the Human D2 Dopamine Receptor: Primary Screen for Agonists. 0.53% of 340,000 active. activation, % at 2 µM. HEK293 T-REx D2 cells, calcium flux agonist mode;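 active = activation over 3 SD above normal in the single-dose calcium agonist read, cut at about 30% in these data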; also: 0% is about no effect
#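 Agonism is scored from calcium flux in a force-coupled, inducible HEK293 cell line expressing D2, read kinetically for 180 s after compound addition against dopamine controls.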
# D2 PAM-1 = HTS Assay for Positive Allosteric Modulators of the Human D2 Dopamine Receptor: Primary Screen for Potentiators; AID 485347, 2010; 0.34% of 340,000 active; potentiation, % at 10 µM; HEK293 T-REx D2, calcium flux, EC20 dopamine potentiation; D(2) dopamine receptor (Homo sapiens), P14416;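 active = potentiation over 3 SD above the plate norm, cut at about 30% in these data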; also: 0% is about no effect
#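 Using a no-wash calcium dye in inducible, force-coupled HEK293 Trex cells expressing D2, we tracked fluorescence each second for 180 s after compound, then for 180 s after EC20 dopamine to detect augmented signalling.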
# D2 antagonist = HTS Assay for Allosteric Antagonists of the Human D2 Dopamine Receptor: Primary Screen for Antagonists; AID 485344, 2010; HEK293 TREx D2 cells, calcium flux, dopamine EC80; D(2) dopamine receptor (Homo sapiens), P14416; 2% of 340,000 active; inhibition, % at 10 µM; in the data active = inhibition above about 30%; inactive = below that, where a call was filed; also: 0% is about no effect
#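 HEK293 T-REx D2 cells, tet-induced, calcium dye no-wash. Cpd pintool add, 180 s kinetic, then EC80 DA, 180 s kinetic. Ca flux read.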
# D2 ag-2 = Beta-Arrestin HTS for Positive Allosteric Modulators of the Human D2 Dopamine Receptor: Agonists. DiscoveRx PathHunter D2 beta-arrestin, luminescence, 90 min; 100% = 57 uM dopamine signal. D(2) dopamine receptor (Homo sapiens), P14416. AID 624465, 2012. activation, % (concentration not given with the values). 0.084% of 360,000 active; in the data active = activation above about 40%; inconclusive = between about 15% and that limit
#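 DiscoveRx PathHunter D2 beta-arrestin cells (2,100/well) attached overnight, then compound-stimulated 90 min at 37 C in HBSS/10 mM HEPES/0.1% Tween-20 buffer; beta-galactosidase complementation read by luminescence after 1 h at ambient temperature. Dopamine 57 uM final (EC100) as control.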
# D2 PAM-2 = Beta-Arrestin HTS for Positive Allosteric Modulators of the Human D2 Dopamine Receptor: Potentiators. D(2) dopamine receptor (Homo sapiens), P14416. DiscoveRx D2 beta-arrestin cells, luminescence, 90 min; 100% = 57 uM dopamine signal. potentiation, % (no concentration beside the values). 0.23% of 360,000 active; in the data active = potentiation above about 50%; inconclusive = mostly about 30% to 49%
#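 PathHunter D2 cells, attached overnight at 37 deg C, received compound in DMSO plus dopamine at EC20 (50 nM final) for 90 min at 37 deg C. Beta-arrestin recruitment was read as luminescence after 1 h with detection reagent at ambient temperature.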
# D3 arrestin ag = qHTS of D3 Dopamine Receptor Agonist: D3 Dopamine Receptor B-arrestin Agonist Confirmatory Assay; shares compounds with D2 ag-1; DiscoveRx D3 beta-arrestin cells, luminescence, 90 min; Potency, µM (series often up to 76.9 µM), inactives show at the top dose activation, hits mostly activators; 4% of 2,300 active; AID 720506, 2013;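 also: potency is read from the fitted curve at half-maximal effect; 100% = dopamine control response; nearly all actives have a fitted effect of over 70% in size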
# Target sequence (P35462 whole entry, looked up): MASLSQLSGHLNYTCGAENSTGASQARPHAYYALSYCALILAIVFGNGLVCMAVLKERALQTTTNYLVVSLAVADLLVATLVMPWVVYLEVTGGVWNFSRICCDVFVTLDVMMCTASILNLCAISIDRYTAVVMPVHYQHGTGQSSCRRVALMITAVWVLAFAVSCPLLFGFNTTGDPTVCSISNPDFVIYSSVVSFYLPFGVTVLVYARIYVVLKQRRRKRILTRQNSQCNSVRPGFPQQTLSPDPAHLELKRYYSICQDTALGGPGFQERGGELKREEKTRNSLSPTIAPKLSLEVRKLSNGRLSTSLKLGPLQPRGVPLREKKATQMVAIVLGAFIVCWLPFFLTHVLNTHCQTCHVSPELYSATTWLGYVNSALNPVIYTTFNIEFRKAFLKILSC
# D2 ag-3 = qHTS of D3 Dopamine Receptor Agonist: D2 Dopamine Receptor B-arrestin Agonist Counterscreen; shares compounds with D2 ag-1; 5.9% of 2,300 active; DiscoveRx PathHunter D2 beta-arrestin, luminescence, 90 min; response scale: percent relative to full dopamine signal; Potency, µM (series often up to 76.9 µM), without a hit: top-dose activation, hits mostly activators; also: potency is read from the fitted curve at half-maximal effect; % of control where 0% means no effect; nearly all actives have a fitted effect of over 70% in size
# Numbers without * were called inactive; ? = inconclusive; . = no result shown. Unless noted, calls follow the shape of the dose curve; as a rule, active = well fitted activation curve with a large enough effect; inconclusive = small, poorly fitted or top-dose-only effect; inactive = flat fitted curve, though single readings scatter.
SMILES,D2 ag-1,D2 PAM-1,D2 antagonist,D2 ag-2,D2 PAM-2,D3 arrestin ag,D2 ag-3
Clc1cccc(OCCn2cncn2)c1Cl,.,.,.,0,-5,.,.
CC(=O)c1ccc(N2CCN(C(=O)C3CCCN(S(=O)(=O)c4ccc(Br)s4)C3)CC2)cc1 (stereo not drawn),-1,0,.,.,.,.,.
COc1ccccc1NC(=O)c1ccc(NC(=O)CN2CCN(C(=O)c3ccco3)CC2)cc1,51*,-7,41*,11,19,?,20%
O=C(NCc1cccc(Cl)c1)C1CCCN(c2nn3cc(-c4ccc(F)cc4)nc3s2)C1 (stereo not drawn),0,-3,.,.,.,.,.
CCCc1nc2ccc(NC(=O)NCCC(=O)OCC)cc2c(=O)n1Cc1cccc(Cl)c1,0,4,-16,0,3,.,.
Cc1ccc(NC(=O)CN2C(=O)c3ccccc3C2=O)nc1,0,-6,-8,-7,-6,.,.
COc1ccc(C(=O)CCN2CCN(c3ccccc3F)CC2)cc1,28,-25,82*,2,-35,4%,0%
COC(=O)C1CCN(CC(=O)Nc2ccc(C(=O)Nc3ccccc3OC)cc2)CC1,62*,-26,28,?,0,21%,?
COc1ccccc1N1CCN(CCC(=O)Nc2ccc3c(c2)OCO3)CC1,55*,-18,80*,-1,-16,-4%,1%
Cc1ccc(C(=O)CCC(=O)NNC(=O)c2ccccc2O)cc1,0,10,10,-2,-1,-5%,-2%
c1ccc(CNCC2COc3ccccc3O2)cc1 (stereo not drawn),64*,-25,62*,1,-27,17%,11%
O=C(NCCS(=O)(=O)N1CCN(c2ccccc2)CC1)C1CC(=O)N(c2ccccc2)C1 (stereo not drawn),0,13,-2,0,-3,-5%,-1%
Cc1ccc(C)c(-c2nnc(NC(=O)Cc3ccc(F)cc3)o2)c1,0,-24,11,0,-14,.,.
CCOCCCNC(=O)C1CCN(c2nn3cc(-c4ccc(F)cc4)nc3s2)CC1,0,-6,.,.,.,.,.
O=C(CCN1CCN(c2ccccc2)CC1)NNC(=O)c1cccc2ccccc12,74*,-16,85*,?,-18,?,18%
CCOC(=O)C[C@H]1c2ccccc2S(=O)(=O)N1c1ccccc1,.,.,.,-2,-11,.,.
Cc1cc(NC(=O)c2ccco2)ccc1-n1cnnn1,.,.,.,-1,5,0%,-1%
O=c1[nH]cnc2sc3c(c12)CCN(Cc1ccccc1)C3,62*,-15,18,?,8,1%,1%
Cc1sc(NC(=O)c2ccco2)c(CN2CCN(c3ccccn3)CC2)c1C,68*,-30,124*,8,19,11%,30%
CS(=O)(=O)Nc1ccccc1C(=O)Nc1cc(Cl)cc(Cl)c1,7,3,-1,-2,-6,19%,23%
COc1ccc(NC(=O)Cn2c(=O)n(CCCCCC(=O)NCc3ccc4c(c3)OCO4)c(=O)c3sccc32)cc1Cl,0,6,.,.,.,.,.
Cc1ccc(-n2nnnc2SCC(=O)c2c(N)n(C3CC3)c(=O)[nH]c2=O)c(C)c1,1,0,-8,0,1,6%,-3%
COc1cccc(CN2CCN(C3CCN(c4cccc(C)c4C)CC3)CC2CCO)c1 (stereo not drawn),71*,-9,73*,?,15,?,?
CCOc1ccc(N2CC(C(=O)NCCN3C(=O)S/C(=C\c4ccc(OC)cc4)C3=O)CC2=O)cc1 (stereo not drawn),5,13,2,-1,-18,.,.
